Results on 16 compounds are retold here after paper PMC11062922 (Nature Chemical Biology, 2023).

Each structure is given as a SMILES string. Like-named read-outs stand apart in the source and are kept apart here.

What all share (set-up): species or system human, MV4-11 + K-562 + COLO205 + SK-N-BE2 + OVCAR-8
One assay relates to ADCK1. The conditions noted are these: read-out: apparent Kd; compound concentrations:100 nM and 1000 nM (sheet 'Samples'); n = 1.
The subject of a further assay is MARK2. The settings on record: read-out: apparent Kd; compound concentrations:100 nM and 1000 nM (sheet 'Samples'); n = 1.
Another assay deals with PHKG2. The conditions noted are these: read-out: apparent Kd; compound concentrations:100 nM and 1000 nM (sheet 'Samples'); n = 1.
The test system of the next assay is PRKAA2. The settings on record: read-out: apparent Kd, n = 1.
The subject of a further assay is RPS6KA4. The settings on record: read-out: apparent Kd, n = 1.
The subject of another assay is STK3. The conditions noted are these: read-out: apparent Kd, n = 1.
The next assay deals with TNIK. The settings on record: read-out: apparent Kd, n = 1.
The test system of another assay is BUB1. The settings on record: read-out: apparent Kd; compound concentrations:100 nM and 1000 nM (sheet 'Samples'); n = 1.
The subject of a further assay is MAPK8. The conditions noted are these: read-out: apparent Kd, n = 1.
The test system of the next assay is STK16. The conditions noted are these: read-out: apparent Kd, n = 1.
A further assay has as its system CDK17. The conditions noted are these: read-out: apparent Kd, compound concentrations: 100 nM and 1000 nM (sheet 'Samples'), n = 1.
The subject of the next assay is CSNK1A1. The settings on record: read-out: apparent Kd; compound concentrations: 100 nM and 1000 nM (sheet 'Samples'), CATDS: 1.7292199039589701E-2; n = 1.
A further assay deals with PRKX. The conditions noted are these: read-out: apparent Kd, compound concentrations: 100 nM and 1000 nM (sheet 'Samples'), n = 1.
A further assay relates to ROCK2. The settings on record: read-out: apparent Kd, n = 1.
For the next assay, the system named is RIOK2. The conditions noted are these: read-out: apparent Kd; compound concentrations:100 nM and 1000 nM (sheet 'Samples'); n = 1.
A further assay has as its system EPHA2. The conditions noted are these: read-out: apparent Kd; compound concentrations: 100 nM and 1000 nM (sheet 'Samples'), CATDS: 2.1099204097422001E-2; n = 1.
[1] abbreviates: compound concentrations:100 nM and 1000 nM (sheet 'Samples').

With `O=C(O)C(F)(F)F.O=c1[nH]ccc2nc(N[C@@H]3CCNC3)nc(Nc3cc(Cl)cc(Cl)c3)c12` [GSK2188764A], the potency estimated from few doses with ADCK1 is 1680 nM; in the assay with MARK2, 535 nM; in the assay on PHKG2, 786 nM; in the assay with PRKAA2 (setting [1]) it was 106 nM; in the assay on RPS6KA4 (setting [1]), 472 nM; in the assay with STK3 (setting [1]), 847 nM. For the same compound, the potency estimated from few doses with TNIK (setting [1]) is 1270 nM.

`CC(C)Oc1ccc2c(-c3ccnc(Nc4ccc(N5CCN(C)CC5)cc4)n3)cnn2n1` [GW696155X]: the potency estimated from few doses in the assay with ADCK1 is 44.9 nM; in the assay with BUB1, 853 nM; with MAPK8 (setting [1]) it was 352 nM; with STK16 (setting [1]) it was 39.2 nM.

Regarding `CNCC#Cc1c(F)ccc2c1/C(=C/c1[nH]ccc1OC)C(=O)N2.Cl` [RO0281601-001], the potency estimated from few doses was 838 nM with CDK17 (CATDS: 2.8122134627670499E-2); 696 nM with RPS6KA4 (compound concentrations: 100 nM and 1000 nM (sheet 'Samples'), CATDS: 3.0047903909945699E-2); 1180 nM with STK16 (compound concentrations: 100 nM and 1000 nM (sheet 'Samples'), CATDS: 2.5135483463970699E-2); 1650 nM in the assay on STK3 (compound concentrations: 100 nM and 1000 nM (sheet 'Samples'), CATDS: 2.2839730138462501E-2); 2180 nM in the assay on TNIK (compound concentrations: 100 nM and 1000 nM (sheet 'Samples'), CATDS: 2.1303462940689799E-2).

Regarding `Cl.Cl.NCC(NC(=O)c1cc(-c2ccnc3[nH]ccc23)cs1)c1ccccc1.NCC(NC(=O)c1cc(-c2ccnc3[nH]ccc23)cs1)c1ccccc1` (centres unmarked) [GSK1229959A], the potency estimated from few doses with CSNK1A1 is 1760 nM; in the assay with PRKX (CATDS: 6.1031439007252199E-2), 21.6 nM; in the assay with ROCK2 (compound concentrations: 100 nM and 1000 nM (sheet 'Samples'), CATDS: 0.12516480015121101), 6.2 nM.

On to `Nc1nc(-c2ccc3c(N)n[nH]c3c2)cc(N2CCCC(NC(=O)c3ccccc3)C2)n1` (centres unmarked) [GSK2286775B], for which the potency estimated from few doses with RIOK2 was 1860 nM.

Consider `COc1cc2ncn(-c3cc(OCc4ccccc4S(C)(=O)=O)c(C#N)s3)c2cc1OC` [GSK319347A], for which the potency estimated from few doses in the assay with TNIK (compound concentrations: 100 nM and 1000 nM (sheet 'Samples'), CATDS: 7.3332449024222507E-2) is 2280 nM.

As for `Cl.Cn1c(=O)c(Cc2ccccc2F)cc2cnc(NC3CCOCC3)nc21` [RO3305377-001], the potency estimated from few doses in the assay with EPHA2 is 976 nM.

Take `NS(=O)(=O)c1ccc(N/N=C2\C(=O)Nc3ccc4ncccc4c32)cc1` [GW305178X]: the potency estimated from few doses with CDK17 (CATDS: 6.1858788217922803E-2) was 544 nM; in the assay with STK3 (compound concentrations: 100 nM and 1000 nM (sheet 'Samples'), CATDS: 4.2852870715448799E-2) it was 1580 nM.

`O=C1N=C(N[C@H](CO)c2ccccc2)S/C1=C\c1ccc2ncccc2c1` [RO4554339-000]: the potency estimated from few doses with PRKX (CATDS: 0.109723190232525) was 705 nM.

On to `O=C(Nc1n[nH]c2nc(-c3ccccc3O)ccc12)C1CC1` [SB-711880], for which the potency estimated from few doses in the assay with MARK2 was 2380 nM; with PHKG2 it was 1550 nM; in the assay on STK3 (setting [1]) it was 483 nM; with TNIK (setting [1]) it was 1150 nM.

With `CN[C@H](C#Cc1c(F)ccc2c1/C(=C/c1[nH]ccc1OC)C(=O)N2)CO.Cl` [RO0283049-001], the potency estimated from few doses is 797 nM in the assay on CDK17 (CATDS: 2.52216381525E-2); 951 nM in the assay on MAPK8 (compound concentrations: 100 nM and 1000 nM (sheet 'Samples'), CATDS: 2.3865575859687099E-2); 1240 nM with PRKAA2 (compound concentrations: 100 nM and 1000 nM (sheet 'Samples'), CATDS: 2.2132106558792702E-2); 432 nM in the assay on RPS6KA4 (compound concentrations: 100 nM and 1000 nM (sheet 'Samples'), CATDS: 3.14855312856318E-2); 1110 nM in the assay with STK16 (compound concentrations: 100 nM and 1000 nM (sheet 'Samples'), CATDS: 2.2828381206070801E-2); 733 nM in the assay with STK3 (compound concentrations: 100 nM and 1000 nM (sheet 'Samples'), CATDS: 2.5923871339058099E-2).

For the compound `CCn1c(-c2nonc2N)nc2cncc(Br)c21` [SB-738004], the potency estimated from few doses in the assay with ROCK2 (setting [1]) is 84.1 nM.

For `Cl.Nc1nc(-c2ccc3c(c2)C(=Cc2cc(Br)c(O)c(Br)c2)C(=O)N3)cs1` [GW407323A], the potency estimated from few doses in the assay with CDK17 (CATDS: 2.78233460707746E-2) is 2030 nM; with TNIK (compound concentrations: 100 nM and 1000 nM (sheet 'Samples'), CATDS: 0.10928508706444801), 58.6 nM.

`NS(=O)(=O)c1ccc(N/N=C2\C(=O)Nc3ccc(-c4cnco4)cc32)cc1` [GW276655_KCGS]: in the assay with TNIK (setting [1]), the potency estimated from few doses is 1940 nM.

For the compound `CC(C)N1CC(=O)N(C)c2cnc(Nc3cccc(S(=O)(=O)CCN4CCOCC4)c3)nc21` [BI00009348], the potency estimated from few doses with STK16 (compound concentrations: 100 nM and 1000 nM (sheet 'Samples'), CATDS: 5.8221493759355002E-2) was 1180 nM.

With `COc1cccc(C2=C(c3c(C)n(C)c4ccccc34)C(=O)NC2=O)c1` [RO3300167-000], the potency estimated from few doses in the assay on STK3 (compound concentrations: 100 nM and 1000 nM (sheet 'Samples'), CATDS: 0.106754068539186) is 824 nM.
